Most compounds without a hit are left out; they make up all but 3.4% or so of the library.
MITF primary: MITF inhibitors, primary screen, biochemical, AlphaScreen, human; AID 1259374, 2018; AlphaScreen MITF homodimerization, bead proximity signal; inhibition, % at 2.6 µM; Microphthalmia-associated transcription factor (Homo sapiens), O75030; actives 0.91% (n = 650,000); in the data active means inhibition above about 50%;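 further: 0% = vehicle wells with protein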
FBW7 activator: FBW7 E3 ligase activators, primary screen, biochemical, AlphaScreen, human | normalized activity (activation), % at 26.1 µM | AID 1259310, 2017 | actives 0.13% (n = 650,000) | F-box/WD repeat-containing protein 7 (Homo sapiens), Q969H0 | AlphaScreen FBW7–phospho-cyclin E peptide binding, activator screen; in the data active means normalized activity above about 1.9%;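 further: purified mutant Fbw7 with reduced substrate affinity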
Target sequence (Q969H0 whole entry, looked up): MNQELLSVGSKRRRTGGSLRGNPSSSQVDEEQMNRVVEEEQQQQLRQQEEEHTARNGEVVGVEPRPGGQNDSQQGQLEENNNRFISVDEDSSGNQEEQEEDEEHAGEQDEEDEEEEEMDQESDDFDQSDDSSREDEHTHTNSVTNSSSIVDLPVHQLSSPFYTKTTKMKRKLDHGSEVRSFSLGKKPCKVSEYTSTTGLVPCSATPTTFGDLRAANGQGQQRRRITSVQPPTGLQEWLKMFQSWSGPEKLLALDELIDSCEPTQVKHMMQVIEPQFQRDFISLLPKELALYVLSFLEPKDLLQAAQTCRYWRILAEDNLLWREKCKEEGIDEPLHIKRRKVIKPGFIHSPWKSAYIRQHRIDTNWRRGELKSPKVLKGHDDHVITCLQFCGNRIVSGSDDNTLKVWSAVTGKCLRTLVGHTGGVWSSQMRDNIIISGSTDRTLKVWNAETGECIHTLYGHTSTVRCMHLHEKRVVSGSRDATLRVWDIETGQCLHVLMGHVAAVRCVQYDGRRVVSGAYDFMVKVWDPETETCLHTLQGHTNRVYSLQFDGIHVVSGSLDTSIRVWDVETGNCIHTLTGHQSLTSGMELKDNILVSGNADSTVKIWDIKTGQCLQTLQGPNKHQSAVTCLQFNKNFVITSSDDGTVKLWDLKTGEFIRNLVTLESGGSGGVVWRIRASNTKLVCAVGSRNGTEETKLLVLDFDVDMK
TEAD-YAP block: TEAD-YAP interaction inhibition, primary screen, TEAD-YAP interaction inhibitor project, luminescence, HEK-TIYL cells; TEAD-Gal4/YAP UAS-luciferase luminescence; inhibition, % at 9.12 µM; actives 1.4% (n = 640,000); AID 1259422, 2018; in the data active means inhibition above about 32%;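 further: 0% = median of test compound wells and 100% = reference inhibitor wells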
GPR151 activ: activators of human GPR151, primary screen, cell-based, PathHunter beta-arrestin, luminescence; G-protein coupled receptor 151 (Homo sapiens), Q8TDV0; PathHunter beta-arrestin GPR151 cells; activation, % at 11.2 µM; actives 1% (n = 650,000); AID 1508602, 2020; in the data active means activation above about 4.9%;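 further: 0% = median of compound wells and 100% = cells with positive control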
MITF inh conf: MITF inhibitors, retest of hits, confirmation, biochemical, AlphaScreen, triplicate. shares compounds with MITF primary. AlphaScreen MITF homodimerization, biotin/His-MITF beads. inhibition, % at 2.6 µM. actives 16% (n = 4,700). AID 1259372, 2018;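 active means inhibition above a cutoff derived from the DMSO control wells, cut at about 28% in these data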;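 further: 0% = MITF dimer wells with DMSO only; inhibitors lower the bead chemiluminescence by keeping MITF from dimerizing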
AS interf DR: AlphaScreen optical interference compounds, dose response, counter-screen, biochemical, HTS | AlphaScreen optical interference counterscreen, cell-free | AID 1259373, 2018 | shares compounds with MITF primary | actives 6% (n = 480) | IC50, µM; call rule not given here
AS interf ctr: AlphaScreen optical interference compounds, counter-screen for MITF inhibitor project, biochemical, triplicate; shares compounds with MITF primary; LysRS AlphaScreen counterscreen, signal interference; inhibition, % at 2.6 µM; actives 7.6% (n = 4,700);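 active means inhibition above a cutoff derived from the DMSO control wells, cut at about 30% in these data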
* marks the source's active call; other numbers are inactive results; · = no result shown.

SMILES	MITF primary	FBW7 activator	TEAD-YAP block	GPR151 activ	MITF inh conf	AS interf ctr	others
Cc1ccc(C(=O)NCC2COC3(CCCC3)O2)cc1 (stereo not drawn)	-1	0	-54	0	·	·
O=C(Nc1cccc(C(=O)O)c1)/C(=C/c1ccc([N+](=O)[O-])cc1)NC(=O)c1ccccc1	-3	0	-1	-2	·	·
CCOc1ccc(C2=NN3C(C2)c2cccc(OC)c2OC3c2cccc(OC)c2)cc1 (stereo not drawn)	-1	0	-15	-1	·	·
CC(C)(C)c1ccc(-c2nc(-c3ccc(Br)cc3)no2)cc1	-3	0	-10	-1	·	·
O=C(NCCN1CCOCC1)c1cccc(CN(C(=O)c2nc3ccc(-c4cn[nH]c4)cc3s2)C2CC2)c1	66*	2	15	1	73*	6	AS interf DR=>6.5
COc1cccc(CN2CCN(Cc3ccccc3C(F)(F)F)CC2)c1OC	67*	0	-9	0	0	9
COc1ccc(OCCNCc2ccco2)cc1	52*	0	0	2	-18	-2
Cc1cccc(C)c1NC(=O)CSC1=C(C#N)C(c2ccco2)C2=C(CCCC2=O)N1 (stereo not drawn)	14	0	9	-1	·	·
CCN1CCN(CCOc2cccc(C(C)=O)c2)CC1	66*	-1	13	2	8	8
O=C1N[C@@H](Cc2c[nH]c3ccccc23)C(=O)N2CCN(C(=O)NC3CCCCC3)C[C@H]12	76*	0	12	-2	72*	-9	AS interf DR=>6.5
COC(=O)c1ccccc1NC(=O)/C(C#N)=C/c1cc(Cl)c(OC)c(OC)c1	53*	0	7	1	3	4
CCCS(=O)(=O)N1CCN(Cc2ccc(CC)cc2)CC1	51*	0	14	1	2	8
Cc1cccc(N2CCN(C(=O)CCn3c(=O)[nH]c4ccsc4c3=O)CC2)c1C	-11	0	2	1	·	·
O=C(NCCOc1ccccc1)c1cccc(Nc2ccncc2)n1	-8	0	-8	1	·	·
CC(=O)c1c(C)[nH]c(C(=O)Nc2nc3c(C)cccc3s2)c1C	2	0	-43	1	·	·
CCN(CC)CCC(=O)OC1CCCCC1SCc1ccccc1 (stereo not drawn)	-4	0	-8	0	·	·
c1ccc(-c2ccccc2OCCCCN2CCOCC2)cc1	77*	0	-3	2	-10	-4
CN1CCN(C(=O)C2CCCN(S(=O)(=O)c3ccc(F)cc3)C2)CC1 (stereo not drawn)	74*	0	-5	1	-11	-3
Cn1c(=O)oc2cc(S(=O)(=O)N3CCn4c3nc3ccccc34)ccc21	3	0	-11	1	·	·
COc1ccc(C2NC(=O)NC(C)=C2C(=O)c2ccccc2)cc1OC (stereo not drawn)	6	0	4	-1	·	·
CCOc1ccc(CN2CCN(Cc3ccccc3[N+](=O)[O-])CC2)cc1	56*	0	10	2	4	4
CC(=O)Nc1ccc(NC(=O)CCn2c(=S)oc3ccccc32)cc1	8	1	-2	0	·	·
CCc1ccc(CN2CCN(S(=O)(=O)c3ccccc3)CC2)cc1	55*	0	1	-1	4	4
CN(Cc1ccc(C(=O)NCc2ccccc2Cl)c(=O)[nH]1)Cc1nccn1C	52*	0	2	-1	38*	78*
CCCCN(CC)c1ncnc2sc(C)c(C)c12	51*	0	0	0	10	-2
SMILES	MITF primary	FBW7 activator	TEAD-YAP block	GPR151 activ	MITF inh conf	AS interf ctr	others
O=[N+]([O-])c1ccc(CN2CCN(Cc3ccncc3)CC2)cc1	65*	0	7	-1	10	15
COc1cccc(-c2nc(-c3ccccc3)no2)c1	3	1	-67	-3	·	·
O=C(NC(=S)NNC(=O)c1ccccc1O)c1cccs1	78*	0	10	1	26	100*
O=C(NCc1ccc(F)cc1)c1csc2c1CCCC2	2	0	-8	1	·	·
CC12CC3CC(C1)CC(C(=O)Nc1nn[nH]n1)(C3)C2	-1	0	8	-1	·	·
O=C(Nc1cccc(O)c1)/C(=C/c1ccc([N+](=O)[O-])cc1)NC(=O)c1ccccc1	52*	0	6	0	-9	-2
Cc1ncc(CO)c(/C=N/NC(=S)Nc2ccc(F)cc2)c1O	85*	-1	-2	-2	15	23
CC(=O)Nc1cccc(OCc2ccc(Br)cc2)c1	-9	0	-93	-2	·	·
Cc1ccc(OCCN2CCCCC2)c([N+](=O)[O-])c1	64*	0	-7	2	19	14
CCCS(=O)(=O)N1CCN(Cc2cc(OC)c(O)c(OC)c2)CC1	56*	0	2	-2	-2	11
COc1cc(Nc2nc(NCc3nc4ccccc4[nH]3)c3ncn(-c4ccsc4)c3n2)cc(OC)c1OC	3	0	18	-1	·	·
CN1CCN(CCOCCOc2ccc(Cl)cc2C(C)(C)C)CC1	68*	0	2	2	16	33*
CC1=C(C(=O)Nc2ccccc2C)C(c2ccco2)C(C#N)=C(SCC(=O)Nc2ccc(C)cc2)N1 (stereo not drawn)	-10	0	-15	2	·	·
CCOC(=O)/C(C#N)=C/c1ccc(N2C(=O)C3C4C=C(C)C(C4)C3C2=O)cc1 (stereo not drawn)	25	0	-2	2	·	·
CC(=O)n1cc(/C=c2\sc3nc4c(C)cccc4n3c2=O)c(-c2ccccc2)n1	1	0	8	0	·	·
COc1ccc2nc(NC(=O)CSc3nncn3C)sc2c1	11	0	-43	4	·	·
O=[N+]([O-])c1cc([N+](=O)[O-])c2cc[nH]c2c1	69*	0	-2	0	0	4
Cc1ncc(CO)c(/C=N/Nc2ccc(C(F)(F)F)cn2)c1O	58*	-1	30	4	23	100*
COc1ccc(C(=O)c2snc(NCc3ccccc3)c2N)cc1	5	0	-21	1	·	·
CC1=C(C#N)C(C(F)(F)F)(C(F)(F)F)N=C(c2ccncc2)N1	-5	0	22	-1	·	·
O=C(Nc1ccccc1N1CCOCC1)c1ccccc1-c1ccccc1	-5	0	-11	1	·	·
c1coc(CNCCOc2ccc3ccccc3c2)c1	87*	0	-10	-1	16	26
